Source: PubChem (The Scripps Research Institute Molecular Screening Center)
Most compounds without a hit are left out; they make up all but 3.5% or so of the library.
MITF primary = inhibitors of human MITF; AID 1259374; inhibition, % at 2.6 µM; O75030; actives 0.91% (n = 650,000); AlphaScreen MITF homodimerization, bead proximity signal; in the data active means inhibition above about 50%;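 further: 0% = vehicle wells with protein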
TEAD-YAP inh = TEAD-YAP interaction inhibition. HEK-TIYL cells, TEAD-Gal4/YAP UAS-luciferase luminescence. inhibition, % at 9.12 µM. actives 1.4% (n = 640,000). AID 1259422; in the data active means inhibition above about 32%;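 further: 0% = median of test compound wells and 100% = reference inhibitor wells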
GPR151 activ = activates the human receptor GPR151. PathHunter beta-arrestin GPR151 cells, luminescence. activation, % at 11.2 µM. actives 1% (n = 650,000); in the data active means activation above about 4.9%;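 further: 0% = median of compound wells and 100% = cells with positive control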
FBW7 activator = human FBW7 E3 ligase activation, primary screen; Q969H0; AlphaScreen FBW7–phospho-cyclin E peptide binding, activator screen; normalized activity (activation), % at 26.1 µM; actives 0.13% (n = 650,000); AID 1259310; in the data active means normalized activity above about 1.9%;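 further: purified mutant Fbw7 with reduced substrate affinity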
Target sequence (Q969H0 whole entry, looked up): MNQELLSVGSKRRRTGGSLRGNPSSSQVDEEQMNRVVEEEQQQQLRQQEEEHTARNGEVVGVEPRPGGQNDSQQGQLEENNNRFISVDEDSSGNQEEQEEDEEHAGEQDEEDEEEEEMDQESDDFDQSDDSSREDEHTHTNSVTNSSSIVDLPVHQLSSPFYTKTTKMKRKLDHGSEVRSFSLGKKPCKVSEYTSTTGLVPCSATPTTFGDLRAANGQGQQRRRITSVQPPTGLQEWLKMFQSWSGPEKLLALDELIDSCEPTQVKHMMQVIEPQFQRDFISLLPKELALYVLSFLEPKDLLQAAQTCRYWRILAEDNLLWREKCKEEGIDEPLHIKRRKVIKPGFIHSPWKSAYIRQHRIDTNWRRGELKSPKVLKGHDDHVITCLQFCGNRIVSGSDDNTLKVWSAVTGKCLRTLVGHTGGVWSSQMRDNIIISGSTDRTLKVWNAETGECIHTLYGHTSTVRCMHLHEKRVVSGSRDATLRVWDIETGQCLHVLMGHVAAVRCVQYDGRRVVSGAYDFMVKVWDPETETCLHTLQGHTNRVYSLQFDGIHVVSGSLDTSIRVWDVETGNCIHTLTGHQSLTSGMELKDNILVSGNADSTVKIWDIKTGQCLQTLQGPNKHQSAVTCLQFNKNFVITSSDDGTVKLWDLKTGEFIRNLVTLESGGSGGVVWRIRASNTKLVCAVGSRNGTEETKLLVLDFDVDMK
* marks the source's active call; other numbers are inactive results.

SMILES	MITF primary	TEAD-YAP inh	GPR151 activ	FBW7 activator
O=C(CCn1c(=O)[nH]c2ccccc2c1=O)NC1CCCCCC1	-12.4	-4.5	-1.4	0.0
CCc1ccc2oc(-c3ccc(NC(=O)c4ccc5c(c4)OCCO5)cc3)nc2c1	-3.4	39.3*	-0.2	0.5
COc1ccc(C2Nc3ccc(Cl)cc3NC3=C2C(=O)CC(c2ccc(Cl)cc2)C3)cc1 (stereo not given)	-0.7	-12.9	0.7	0.0
Cc1csc(-c2cnc3ccc(NCc4ccccn4)nn23)c1	12.5	40.5*	0.8	-0.3
O=[N+]([O-])c1cc(Cl)c(O)c2ncccc12	37.2	9.5	-1.2	-0.2
CN(CCc1ccccc1)C1CCCN(C(=O)CCc2cnn(C)c2)C1 (stereo not given)	8.8	3.2	0.8	0.2
CC(C)n1cnc2c(NC3CCN(Cc4ccccc4)CC3)nc(Nc3cnccn3)nc21	11.8	76.4*	1.7	-0.1
CCOc1ccccc1C(=O)NC1CC(=O)N(c2ccc(C)c(C)c2)C1 (stereo not given)	14.4	43.0*	-0.2	-0.1
COc1ccc(-c2cc3cccc(OC)c3oc2=O)cc1	-17.7	71.4*	-7.4	0.3
Fc1cc(-c2nc(Nc3ccc(CN4CCCCC4)cc3)ncc2F)cc(N2CCOCC2)c1	-8.6	92.0*	2.0	-0.2
CC[n+]1c(/C=C2\Sc3cc(C)ccc3N2CCO)ccc2ccccc21	24.8	63.8*	1.2	-0.2
CCC(C)c1ccccc1OCC(O)CNC1CCCC1 (stereo not given)	33.6	5.2	-0.3	1.2
COC(=O)c1ccc2c(=O)n(CC3CCCO3)c(SCC(=O)Nc3ccc(C)c(Cl)c3)nc2c1 (stereo not given)	-4.2	-7.0	0.4	3.5*
COc1cccc(CN2C[C@@H]3C[C@@H](c4cccc5cccnc45)N4CCC[C@@]34C2=O)c1	4.5	5.3	-1.5	0.1
CCc1nccn1S(=O)(=O)c1cc(Br)c(C)cc1OC	2.6	3.8	2.0	0.0
CC1(C)N=C(N)N=C(N)N1c1ccc(Oc2ccc(Cl)cc2)c(Cl)c1	7.1	36.6*	-0.5	0.0
Cc1ccc(S(=O)(=O)Nc2ccccc2C(=O)Nc2nc3c(C)cccc3s2)cc1	-18.4	45.6*	-0.3	0.1
COCc1cc(OC)c(OC)cc1[N+](=O)[O-]	2.5	3.1	-0.2	0.1
c1ccc2c(-c3csc(NCC4CCCO4)n3)c[nH]c2c1 (stereo not given)	-6.4	-10.4	0.1	0.3
O=C1CSc2ccc(C(=O)N3CCN(c4cccc(C(F)(F)F)c4)CC3)cc2N1	2.1	52.3*	-0.1	0.1
COc1cc([N+](=O)[O-])ccc1NC(=O)CSc1ncn[nH]1	-9.5	-0.1	2.2	-0.4
CN1C(=N)S/C(=C\c2cccnc2)C1=O	-4.2	9.0	-1.0	0.7
Cc1ccc2nc(-c3ccc(NC(=O)c4cc(I)ccc4Br)cc3)oc2c1	7.3	-28.7	-0.8	-0.2
CC(C)OCCCNC(=O)c1sc2ccccc2c1Cl	3.5	-20.3	-2.5	0.0
Cc1ccc2c(c1)C(c1ccccc1)CC(C)N2C(=O)c1ccco1 (stereo not given)	-0.9	50.5*	0.2	0.0
SMILES	MITF primary	TEAD-YAP inh	GPR151 activ	FBW7 activator
Cc1nc(-c2ccc(NC(=O)c3ccc(C)c(C)c3)cc2)cs1	1.6	-63.6	-1.4	-0.2
COc1ccc(-c2cnc3ccc(NCc4ccc5c(c4)OCO5)nn23)cc1	-8.8	35.6*	-0.5	0.0
COc1ccc2c(c1)nc(SCc1ccccc1)n2C	12.2	-70.5	-0.6	2.0*
Cc1cc(Nc2ccc(N3CCOCC3)cc2)nc(Nc2ccc(N3CCOCC3)cc2)n1	33.4	4.9	-1.9	-0.3
CC(=O)Nc1ccc(-c2nc3cccnc3s2)cc1	12.4	47.0*	-3.6	-0.1
Oc1ccc(Nc2nccn3c(-c4ccccc4F)cnc23)cc1	10.3	82.9*	-1.5	0.8
CCOCCCNc1c(C)c(C)nc2cc(-c3ccc(OC)c(OC)c3)nn12	-0.4	-16.6	0.7	-0.1
CCOC(=O)[C@@H]1Nc2ccc(C(=O)O)cc2[C@@H]2C=CC[C@H]12	73.7*	-0.2	-1.4	-0.6
O=C(Nc1cccc(O)c1)c1scc2c1CCCC2	-8.2	78.9*	-3.7	-0.2
CC(C)c1ccc(NS(=O)(=O)c2cccc3cnccc23)cc1	17.4	56.5*	-0.1	0.0
CC(=O)Nc1ccc(N=Nc2ccc(O)cc2)cc1	6.9	56.4*	-1.7	0.0
Cc1ccc(C(=S)N2CCOCC2)cc1	-14.0	2.3	-1.4	-0.2
Cc1ccc(C)c(OCCCN2CCOCC2)c1	9.6	1.9	0.6	-0.1
O=C(NCC(c1cccs1)N1CCOCC1)c1ccc([N+](=O)[O-])o1 (stereo not given)	3.2	54.8*	1.0	-0.1
Cc1ccc2oc3c(c(=O)c2c1)C(c1ccccn1)N(c1ccccn1)C3=O (stereo not given)	0.6	-6.2	-0.5	-0.1
COc1ccc(C(=O)NC(=S)Nc2sc3c(c2C#N)CCCCCC3)cc1OC	11.8	-3.2	2.0	-0.1
COc1cccc(OC)c1C(=O)Nc1ccc(-c2cn3c(C)csc3n2)cc1	-21.7	38.1*	2.4	0.3
Oc1ccc(Br)cc1CN1CCN(Cc2c[nH]c3ccccc23)CC1	57.6*	0.7	-1.1	0.1
CC(C)N(CCNc1nc(N2CCOCC2)nc2c1ncn2-c1ccsc1)C(C)C	1.7	55.3*	0.4	0.0
Cc1[nH]c2ccc(CNC(=O)Cn3c(C)nc4ccccc43)cc2c1C	13.4	50.1*	0.4	-0.1
COc1ccc(-c2cc3nccc(C4CCNCC4)n3n2)cc1	9.7	32.9*	1.4	0.6
O=C(N/N=C/c1cccc2ccccc12)c1ccncc1	2.1	5.2	2.4	0.1
CCCc1cc(N2CCC(C(N)=O)CC2)n2cnnc2n1	-6.4	-2.0	1.0	0.0
O=C(Nc1ccncc1)NC1CCNCC1	-5.3	-0.8	0.9	0.3
CC(/C=C1\N=C(c2cc(F)c(F)cc2Cl)OC1=O)=C\c1ccccc1	-4.0	3.3	0.3	-0.1
SMILES	MITF primary	TEAD-YAP inh	GPR151 activ	FBW7 activator
CC1=CC(=O)C=C(C)C1=NOC(=O)c1ccc([N+](=O)[O-])cc1	7.7	5.2	-1.7	0.5
O=C1NC(c2cccc(Br)c2)Nc2ccccc21 (stereo not given)	-10.4	49.1*	1.4	0.2
COCCOC(=O)c1[nH]c2c(c1C)C(=O)CC(c1ccc(OC)c(OC)c1)C2 (stereo not given)	8.2	26.8	0.0	0.0
Cc1nnc(-c2ccc(N3CCc4ccccc4C3)c([N+](=O)[O-])c2)o1	22.0	45.3*	1.4	-0.4
Cc1ccccc1NC(=O)c1sc(NC(=O)/C=C/c2ccccc2)nc1C	1.0	49.2*	1.7	0.1
COc1cc(CNc2nccn3c(-c4cccc(O)c4)cnc23)cc(OC)c1OC	-1.1	0.0	0.6	2.1*
Oc1c(CN2CCOCC2)cc(Br)c2cccnc12	47.0	49.5*	1.5	-0.3
